# PRMT1 FP inh – PRMT1 (human) inhibition, primary screen; AID 652257; Q99873; 370,000 compounds, 1.3% hits; inhibition, % at 2.79 µM; recombinant PRMT1, activity-based probe fluorescence polarization;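 active = inhibition above about 21% made by adding two undisclosed values, limit read from the data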
# rCAG binder – binds r(CAG) RNA repeats. r(CAG) RNA repeat, TO-PRO-1 dye displacement fluorescence. inhibition, % at 3 µM. 370,000 compounds, 1.3% hits;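 active = inhibition above the plate cutoff, the mean of all test compounds on that plate plus 3 SD, cut at about 35% in these data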;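 note: 0% = DMSO alone and 100% = 100 µM mitoxantrone as full dye displacement; higher means more dye released from RNA so lower well fluorescence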
# TLR9-MyD88 block – blocks human TLR9 binding to MyD88 | Q9NR96+Q99836 | CHO BLA complementation TLR9-MyD88, CCF4 FRET ratio | inhibition, % at 4.98 µM | 340,000 compounds, 0.21% hits | AID 504734;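 active = inhibition above the mean over all tested compounds plus 3 SD, cut at about 21% in these data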;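 note: 0% = DMSO only wells and 100% = clavulanate BLA inhibitor control wells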
# ABHD5-PLIN5 inh – ABHD5-PLIN5 protein interaction inhibition; Split G. princeps luciferase complementation, luminescence, 4 h; inhibition, % at 4 µM; AID 602281; 360,000 compounds, 0.78% hits;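 active = inhibition above the mean inhibition across every tested compound plus 3 SD, cut at about 22% in these data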;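 note: 0% = DMSO only wells and the 100% control is not disclosed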
# NOD2 RIPK2 PPI – NOD2-RIPK2 protein interaction inhibition; AID 624267; CHO BLA complementation NOD2-RIPK2, CCF4 ratio; inhibition, % at 4.98 µM; O43353; 360,000 compounds, 0.38% hits; in the data active = inhibition above about 21%;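 note: 0% = vehicle only and 100% = reference blocker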
# Target sequence (O43353 whole entry, looked up): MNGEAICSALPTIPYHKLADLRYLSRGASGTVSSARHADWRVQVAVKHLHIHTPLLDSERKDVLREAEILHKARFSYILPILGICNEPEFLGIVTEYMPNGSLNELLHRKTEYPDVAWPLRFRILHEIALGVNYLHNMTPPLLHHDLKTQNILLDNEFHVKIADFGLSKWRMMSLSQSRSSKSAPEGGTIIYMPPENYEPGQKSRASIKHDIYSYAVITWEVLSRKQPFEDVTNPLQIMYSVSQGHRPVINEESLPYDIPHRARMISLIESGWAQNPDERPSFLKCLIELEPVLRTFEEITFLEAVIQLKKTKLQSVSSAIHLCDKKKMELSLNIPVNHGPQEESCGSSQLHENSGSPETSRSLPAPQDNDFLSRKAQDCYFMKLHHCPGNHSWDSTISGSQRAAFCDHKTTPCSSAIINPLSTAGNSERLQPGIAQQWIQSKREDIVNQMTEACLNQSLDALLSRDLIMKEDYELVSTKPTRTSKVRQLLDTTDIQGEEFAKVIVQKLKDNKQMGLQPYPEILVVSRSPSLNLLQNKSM
# TLR4 MyD88 comp – inhibitors of human TLR4-MyD88 binding; HeLa CL3-4 TLR4/MyD88 BLA complementation, FRET ratio; AID 861; 200,000 compounds, 0.18% hits; O00206+Q99836; inhibition, % at 8.4 µM; in the data active = inhibition above about 25%;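 note: 0% = vehicle and 100% = reference inhibitor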
# TLR9-MyD88 conf – TLR9-MyD88 interaction inhibition, confirmation | shares compounds with TLR9-MyD88 block | CHO TLR9/MyD88 BLA complementation, CCF4 FRET ratio | inhibition, % at 4.98 µM | 680 compounds, 51% hits | AID 540250;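 active = mean inhibition across three repeats above about 21% taken from the earlier screen, limit read from the data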;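 note: blue over green emission ratio reports constitutive TLR9 MyD88 association via BLA complementation; 0% = DMSO vehicle wells and 100% = clavulanate BLA inhibitor wells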
# BLA nonselective – counter-screen for TLR9-MyD88 inhibitors: non-selective beta-lactamase inhibitors; shares compounds with TLR9-MyD88 block; CHO-BLA cells, CCF4 FRET ratio, BLA reporter; inhibition, % at 4.98 µM; 680 compounds, 7% hits; AID 540251;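 active = mean inhibition above a 50% cutoff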;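 note: counterscreen of TLR9-MyD88 hits on CMV-driven BLA in CHO-K1 cells; 0% = DMSO alone and 100% = clavulanate blocking BLA; higher means less blue over green ratio so more BLA blockade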
# TLR9 CHO cytotox – counter-screen for TLR9-MyD88 inhibitors: cytotoxicity in CHO cells; shares compounds with TLR9-MyD88 block; luminescence; inhibition, % at 4.98 µM; 680 compounds, 39% hits; in the data active = inhibition above about 11%
# The depositor's hits bear a star; x = no result given. Sampled rows, rich in hits. Any-hit rate of the full collection: about 3.3%.
SMILES,PRMT1 FP inh,rCAG binder,TLR9-MyD88 block,ABHD5-PLIN5 inh,NOD2 RIPK2 PPI,TLR4 MyD88 comp,TLR9-MyD88 conf,BLA nonselective,TLR9 CHO cytotox
CCOC(=O)COc1ccccc1/C=C1/NC(=O)NC1=O,0,1,8,-4,-13,-18,x,x,x
Cc1ccc(C)c(S(=O)(=O)N2CCN(CC(=O)N3CCc4ccccc4C3)CC2)c1,-1,-9,36*,5,-10,-6,-2,3,0
O=C1[C@@H]2Cc3c([nH]c4ccccc34)C(c3cccc([N+](=O)[O-])c3)N2C(=O)CN1CCCO (some centres not stated),5,3,0,-1,12,x,x,x,x
Cc1cc(C2=NNC(=NC3CCCCC3)SC2)c(C)n1-c1c(C)n(C)n(-c2ccccc2)c1=O,-1,1,-14,-8,-1,-6,x,x,x
COc1ccc(OC)c(/C=C/c2ccc3cccc(O)c3n2)c1,3,10,4,11,10,x,x,x,x
N#Cc1c(NC(=O)CSc2ncccn2)oc(-c2ccccc2)c1-c1ccccc1,2,28,2,0,-2,-3,x,x,x
COC(=O)[C@]12C[C@H](CC(=O)NCCCN3CCCC3=O)C(=O)N(Cc3ccco3)C1=C[C@H](COCc1ccccc1)O[C@@H]2C,2,7,x,x,x,x,x,x,x
CCN(CC)c1ccc(C=NNc2ccc([N+](=O)[O-])cn2)cc1,-2,8,22*,-1,14,x,38*,39,3
O=S(=O)(c1ccccc1)c1nc(Nc2cccc(O)c2)sc1Cl,2,9,21*,-3,7,-8,-1,-3,-1
COC(=O)[C@@]1(Cc2ccccc2)[C@H]2C(=O)N(Cc3ccccc3)C(=O)[C@H]2[C@H]2CN=C(SCC(=O)c3ccccc3)N21,18,6,-2,-10,-1,x,x,x,x
CCn1nc(-c2ccccc2)c2nc3ccccc3nc21,-2,0,25*,9,10,25,35*,34,4
CN1/C(=C\C(=O)c2cncc(Br)c2)C(C)(C)c2ccccc21,1,-6,22*,-6,14,16,10,14,26*
CS(=O)(=O)Nc1nc2n(n1)C(c1ccccc1)C=C(c1ccc(Br)cc1)N2 (configuration not stated),x,x,37*,-8,47*,17,8,9,2
COc1cc(/C=C/C(=O)OCC(=O)Nc2ccc3[nH]c(=O)[nH]c3c2)ccc1OC(F)F,-5,2,23*,-3,-10,x,7,3,7
Cc1cccc(/N=C/c2c(O)[nH]c3ccccc23)n1,5,1,-2,0,3,-17,x,x,x
O=C1c2cccc3c(O)ccc(c23)C(=O)N1c1ccc(Cl)cc1,174*,-496,27*,0,7,x,12,15,0
CCCCCCCCN1C(=O)[C@@H](CC(=O)NCCC(C)C)C[C@@]2(C(=O)OC)C1=C[C@H](COCc1ccccc1)O[C@@H]2C,-1,8,x,x,x,x,x,x,x
CCCCN(C(=O)CSc1nnc(-c2ccccc2)n1C)c1c(N)n(Cc2ccccc2)c(=O)[nH]c1=O,-2,0,21*,10,2,0,-1,-1,1
O=C(NCc1cccc(Cl)c1)c1ccc(S(=O)(=O)N2CCCCC2)cc1,-1,3,-8,-5,0,x,x,x,x
O=S1(=O)[C@H]2C[C@@H]3C=C[C@]2(CN1Cc1ccc(C(F)(F)F)cc1)O3,-2,-2,-6,-3,10,x,x,x,x
N#Cc1ccc(-c2cccnc2)nc1SCC(=O)c1ccccc1,12,12,21*,4,14,x,9,9,10
CCOC(=O)C1CCCN(C(=O)c2cc3c(-c4cccc(OC)c4)nn(C)c3s2)C1 (configuration not stated),-1,1,28*,3,5,-5,3,-2,27*
O=C(N/N=C/c1cccc2ccccc12)c1cc2ccccc2o1,-1,9,23*,1,-5,x,3,-2,4
COc1ccccc1NS(=O)(=O)c1cccc(NC(=O)C2CC(=O)N(Cc3ccccc3)C2)c1 (configuration not stated),1,3,24*,6,-10,0,-2,0,1
Cc1c(C)c2ccc(OCC(=O)NC(Cc3ccc(Cl)cc3)C(=O)O)cc2oc1=O (configuration not stated),-2,21,-8,-6,-13,x,x,x,x
SMILES,PRMT1 FP inh,rCAG binder,TLR9-MyD88 block,ABHD5-PLIN5 inh,NOD2 RIPK2 PPI,TLR4 MyD88 comp,TLR9-MyD88 conf,BLA nonselective,TLR9 CHO cytotox
Cc1cc(/C=C2\Cc3ccccc3C2=O)c(C)n1-c1ccccc1,5,10,21*,6,10,1,19,23,8
COc1cccc(C(=O)/C=C/Nc2ccc(S(=O)(=O)Nc3cccc(C(C)=O)c3)cc2)c1,-3,20,14,7,1,-5,x,x,x
COc1ccccc1C1C=C(c2ccc(Cl)cc2)Nc2nc(N3C(=O)CCC3=O)nn21 (configuration not stated),0,4,47*,1,53*,8,14,19,-2
CC(=O)Nc1nc2n(n1)C(c1ccccc1)C=C(c1ccccc1)N2 (configuration not stated),x,x,56*,-2,56*,18,34*,40,1
Cc1ccc(S(=O)(=O)N2CCN(C(=O)C3CCN(c4ncnc5sc(C)c(C)c45)CC3)CC2)c(C)c1,4,1,2,6,2,x,x,x,x
COC(=O)c1cc(C#N)c(N2CCOCC2)nc1C,-5,-1,22*,1,-7,-5,-4,-4,0
CN1CCN(C(=O)CSc2nc(-c3cccs3)cc(-c3cccs3)c2C#N)CC1,x,x,24*,14,18,-10,21,19,5
CCN(C(=O)[C@@H](C)[C@@H](O)c1ccc(Cl)cc1)c1ccccc1,-5,0,x,x,x,x,x,x,x
CCc1ccc(NC(=O)C(=O)NCC2CCCN2S(=O)(=O)c2cccs2)cc1 (configuration not stated),1,0,1,-6,-13,x,x,x,x
O=[N+]([O-])c1ccc2c(c1)C=C1CCCCC1(N1CCCCC1)O2 (configuration not stated),0,-1,24*,-2,-14,6,-8,-5,-1
c1ccc(-c2cnn3c(-c4ccccc4)c(-c4ccccc4)nc3n2)cc1,-5,1,23*,7,9,13,60*,58*,-3
COCOCCn1cc(CN2CCS(=O)(=O)N(Cc3ccc(-c4ccncc4)cc3)C(C(C)C)C2=O)nn1 (configuration not stated),-6,0,-9,-3,-7,x,x,x,x
Cn1c(CNC(=O)CCNC(=O)c2ccccc2)cc(=O)n(C)c1=O,2,1,26*,2,3,x,2,2,0
COc1cccc(C(=O)NNC(=O)c2ccc(NS(=O)(=O)c3cccs3)cc2)c1OC,2,14,-4,0,-4,x,x,x,x

# Bioassay records as filed in PubChem BioAssay.
